Active and inactive are the calls of the source. Rule for the calls: active = hit-call score of the fitted dose curve at least 0.9, where 1 is the maximum; inactive = score below 0.9.
experiment: ATG_EGR_CIS: Attagene CIS-FACTORIAL HepG2 Assay for human Early Growth Response 1 (EGR1) (AID 2282938); details: HepG2 Attagene CIS-FACTORIAL EGR reporter mRNA; actives raise or lower the signal
Method: ATG_CIS is a cell-based, multiplexed-readout assay that uses HepG2, a human liver cell line, with measurements taken at 24 hours after chemical dosing in a 24-well plate.ATG_EGR_CIS is one of 52 assay component(s) measured or calculated from the ATG_CIS assay. It is designed to make measurements of mRNA induction, a form of inducible reporter, as detected with fluorescence intensity signals by Reverse transcription polymerase chain reaction (RT-PCR) and Capillary electrophoresis technology.Data from the assay component ATG_EGR_CIS was analyzed into 1 assay endpoint. This assay endpoint, ATG_EGR_CIS, was analyzed with bidirectional fitting relative to DMSO as the negative control and baseline of activity. Using a type of inducible reporter, measures of mRNA for gain or loss-of-signal activity can be used to understand the reporter gene at the transcription factor-level as they relate to the gene EGR1. Furthermore, this assay endpoint can be referred to as a primary readout, because this assay has produced multiple assay endpoints where this one serves a reporter gene function. To generalize the intended target to other relatable targets, this assay endpoint is annotated to the dna binding intended target family, where the subfamily is zinc finger.
Human liver HepG2 cells are transiently transfected with multiple reporter transcription units (MRTUs) in 6-well plates using FuGene 6 reagent (Roche; 3 ml FuGene/1 mg DNA). The MRTU constructs are regulated by a cis-regulating element (promoter). […] A major difference between the CIS and TRANS system is that in CIS activities of endogenous TFs are measured, whereas the TRANS assay evaluates changes in activities of exogenous, chimeric NR-Gal4 proteins. […] At the end of 24 hour incubation, total RNA was isolated using TriZol reagent (Invitrogen). The isolated RNA is then reverse-transcribed using oligo(dT) primer and Mo-MLV reverse transcriptase (Invitrogen) with DNAse I (Ambion) treatment for 30 min. The one-tenth of the produced cDNA was amplified by PCR using Taq DNA polymerase (Invitrogen) and two reporter sequence-specific primers. The PCR products were fluorescently labeled by primer extension with 6-arboxyfluorescein (6-FAM) 5'-labeled reporter sequence-specific primer (2 min at 95 C, 20 s at 68 C and 10 min at 72 C) and these products were digested with 5U of HpaI (New England Biolabs) for 2h at 37 C. The fragments were purified using Qiaquick PCR columns (Qiagen), analyzed on an ABI 3130xL genetic analyzer (Applied Biosystems) with peak positions identified by using a set of X-rhodamine (ROX)-labeled MapMarker1000 molecular weight standards (BioVentures). The raw capillary electrophoresis data was processed using Attagraph software (Attagene).

| Structure (SMILES) | outcome | AC50 |
| --- | --- | --- |
| O=C(O)c1cn(C2CC2)c2cc(N3CCNCC3)c(F)cc2c1=O | inactive | – |
| Cc1ccc(C(=O)O)o1 | inactive | – |
| C=COCCOCCOCCOC=C | inactive | – |
| C=CC(C)(CCC=C(C)C)OC=O (stereo not given) | inactive | – |
| COc1c(Cl)c(Cl)c(Cl)c(Cl)c1Cl | inactive | – |
| Cc1ccc(C(C)C)cc1O | inactive | – |
| COc1cc(C=O)ccc1OC(=O)C(C)C | inactive | – |
| CC(=O)C=CC1=C(C)CCCC1(C)C | inactive | – |
| CC(C)=CCO | inactive | – |
| CC1=CCC(O)(C(C)C)CC1 (stereo not given) | inactive | – |
| CCCCCC(CO)CCC (stereo not given) | inactive | – |
| [Ca+2] | inactive | – |
| C[C@]12CC[C@H]3[C@@H](CCC4=CC(=O)CC[C@@]43C)[C@@H]1CC[C@@H]2C(=O)CO | – | 55.9 µM (active) |
| O=C(COc1ccc(Cl)cc1)N1CCN(Cc2ccc3c(c2)OCO3)CC1 | – | 32.1 µM (active) |
| Cc1ccc2sc3cccc(C)c3c2c1 | inactive | – |
| COc1ccnc(CS(=O)c2nc3cc(OC(F)F)ccc3[nH]2)c1OC (stereo not given) | inactive | – |
| Cc1ccc(O)c(C(C)(C)C)c1 | inactive | – |
| OCCOCCOCCOCCO | inactive | – |
| O=C1NC(=O)c2ccccc21 | inactive | – |
| COc1cccc(OC)c1 | inactive | – |

| Structure (SMILES) | outcome | AC50 |
| --- | --- | --- |
| COC(=O)OC | inactive | – |
| CC(=O)OCc1ccc2c(c1)OCO2 | inactive | – |
| CC(=O)OCC=Cc1ccccc1 | inactive | – |
| O=C(O)C[C@H](O)C[C@H](O)/C=C/c1c(C2CC2)nc2ccccc2c1-c1ccc(F)cc1 | inactive | – |
| Cc1cccc(C)c1C | inactive | – |
| C=O | inactive | – |
| CC(C)=CCCC(C)CC=O (stereo not given) | inactive | – |
| Cc1c(Cl)c(=O)oc2cc(O)ccc12 | inactive | – |
| N#Cc1ccc(CC(=NNC(=O)Nc2ccc(OC(F)(F)F)cc2)c2cccc(C(F)(F)F)c2)cc1 | inactive | – |
| BrC1CCC(Br)C(Br)CCC(Br)C(Br)CCC1Br (stereo not given) | – | 35.9 µM (active) |
| Cc1ccc(Nc2ccc(O)c3c2C(=O)c2ccccc2C3=O)cc1 | inactive | – |
| CCCCCCCCCCCCOCCO | inactive | – |
| CCCCCCCCCC=O | inactive | – |
| CCCCCCCCCOC(C)=O | inactive | – |
| CC(C)CCCCCCCOC(=O)c1ccc(C(=O)OCCCCCCCC(C)C)c(C(=O)OCCCCCCCC(C)C)c1 | inactive | – |
| CC1COc2ccccc2N1C(=O)C(Cl)Cl (stereo not given) | – | 41.1 µM (active) |
| CCCCCCCCCCC(CO)CCCCCCCC (stereo not given) | inactive | – |
| COc1ccc(Nc2ccccc2)c(C)c1 | inactive | – |
| CC(=O)/C=C/C1=C(C)CCCC1(C)C | inactive | – |
| O=C1O[C@@H]2[C@@H](O)[C@H](O)O[C@@H]2[C@H]1O | inactive | – |

Reference: PubChem BioAssay (EPA / NIEHS)
